# B1: unnamed (peptide)
# chain: MTKTPETSPPKRPMG
# B2: unnamed (peptide)
# chain: FTLPPPPPPPGLDEL
# Target: CaNbp2
# Test: SPOT peptide array binding signal intensity (averaged, normalized) (arbitrary units (background-subtracted, floor 0; scale differs between SH3 domains)); higher = stronger binding of the SH3 domain to the peptide
# In short: (§1)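 To measure binding, SH3 domains from four yeast species were fused to GST, expressed in E. coli BL21(DE3) and purified on glutathione Sepharose. Each domain was incubated at 10 μg/ml overnight at 4°C on cellulose membranes with synthetic 15-mer peptides whose cysteines were replaced by serines. Anti-GST antibody, an HRP anti-mouse secondary and luminol were used for detection, and images were quantified with Genespotter. Reported binding signal is normalized, background-subtracted spot intensity averaged over replicates, in arbitrary units that differ between domains.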
row,Binder,SPOT peptide array binding signal intensity
1,B1,40.5
2,B2,≤ 0

# Target: CaRvs167
# Test: as above
# In short: as §1
row,Binder,SPOT peptide array binding signal intensity
1,B1,17.8
2,B2,≤ 0

# Target: CaRvs167-3
# Test: as above
# In short: as §1
row,Binder,SPOT peptide array binding signal intensity
1,B1,≤ 0
2,B2,≤ 0

# Target: CaSho1
# Test: as above
# In short: as §1
row,Binder,SPOT peptide array binding signal intensity
1,B1,10.5
2,B2,≤ 0

# Target: CaSla1-D1-D2
# Test: as above
# In short: as §1
row,Binder,SPOT peptide array binding signal intensity
1,B1,210
2,B2,7

# Target: CaSla1-D3
# Test: as above
# In short: as §1
row,Binder,SPOT peptide array binding signal intensity
1,B1,106
2,B2,≤ 0

# Target: ScAbp1
# Test: as above
# In short: as §1
row,Binder,SPOT peptide array binding signal intensity
1,B1,≤ 0
2,B2,≤ 0

# Target: ScBbc1
# Test: as above
# In short: as §1
row,Binder,SPOT peptide array binding signal intensity
1,B1,0.5
2,B2,2

# Target: ScBem1-D1
# Test: as above
# In short: as §1
row,Binder,SPOT peptide array binding signal intensity
1,B1,≤ 0
2,B2,≤ 0

# Target: ScBzz1-D1
# Test: as above
# In short: as §1
row,Binder,SPOT peptide array binding signal intensity
1,B1,1
2,B2,12

# Target: ScBzz1-D2
# Test: as above
# In short: as §1
row,Binder,SPOT peptide array binding signal intensity
1,B1,6
2,B2,0.5

# Target: ScCyk3
# Test: as above
# In short: as §1
row,Binder,SPOT peptide array binding signal intensity
1,B1,≤ 0
2,B2,≤ 0

# Target: ScFus1
# Test: as above
# In short: as §1
row,Binder,SPOT peptide array binding signal intensity
1,B1,≤ 0
2,B2,≤ 0

# Target: ScHof1
# Test: as above
# In short: as §1
row,Binder,SPOT peptide array binding signal intensity
1,B1,1.25
2,B2,204

# Target: ScHse1
# Test: as above
# In short: as §1
row,Binder,SPOT peptide array binding signal intensity
1,B1,18.5
2,B2,≤ 0

# Target: ScLsb1
# Test: as above
# In short: as §1
row,Binder,SPOT peptide array binding signal intensity
1,B1,6.5
2,B2,0.25

# Target: ScLsb2
# Test: as above
# In short: as §1
row,Binder,SPOT peptide array binding signal intensity
1,B1,2.5
2,B2,≤ 0

# Target: ScLsb3
# Test: as above
# In short: as §1
row,Binder,SPOT peptide array binding signal intensity
1,B1,45.5
2,B2,≤ 0

# Target: ScLsb4
# Test: as above
# In short: as §1
row,Binder,SPOT peptide array binding signal intensity
1,B1,10
2,B2,≤ 0

# Target: ScMyo3
# Test: as above
# In short: as §1
row,Binder,SPOT peptide array binding signal intensity
1,B1,1860
2,B2,1360

# Target: ScMyo5
# Test: as above
# In short: as §1
row,Binder,SPOT peptide array binding signal intensity
1,B1,462
2,B2,1880

# Target: ScNbp2
# Test: as above
# In short: as §1
row,Binder,SPOT peptide array binding signal intensity
1,B1,25
2,B2,1

# Target: ScPex13
# Test: as above
# In short: as §1
row,Binder,SPOT peptide array binding signal intensity
1,B1,24.2
2,B2,1

# Target: ScRvs167
# Test: as above
# In short: as §1
row,Binder,SPOT peptide array binding signal intensity
1,B1,7.17
2,B2,≤ 0

# Target: ScSho1
# Test: as above
# In short: as §1
row,Binder,SPOT peptide array binding signal intensity
1,B1,≤ 0
2,B2,≤ 0

# Target: ScSla1-D1-D2
# Test: as above
# In short: as §1
row,Binder,SPOT peptide array binding signal intensity
1,B1,62.5
2,B2,4.5

# Target: ScSla1-D3
# Test: as above
# In short: as §1
row,Binder,SPOT peptide array binding signal intensity
1,B1,65.2
2,B2,1.5

# Target: SpAbp1-D1
# Test: as above
# In short: as §1
row,Binder,SPOT peptide array binding signal intensity
1,B1,3
2,B2,≤ 0

# Target: SpBbc1
# Test: as above
# In short: as §1
row,Binder,SPOT peptide array binding signal intensity
1,B1,0.5
2,B2,≤ 0

# Target: SpBzz1-D1
# Test: as above
# In short: as §1
row,Binder,SPOT peptide array binding signal intensity
1,B1,30.5
2,B2,1530

# Target: SpBzz1-D2
# Test: as above
# In short: as §1
row,Binder,SPOT peptide array binding signal intensity
1,B1,1.25
2,B2,9.25

# Target: SpCyk3
# Test: as above
# In short: as §1
row,Binder,SPOT peptide array binding signal intensity
1,B1,1
2,B2,≤ 0

# Target: SpHof1
# Test: as above
# In short: as §1
row,Binder,SPOT peptide array binding signal intensity
1,B1,18.5
2,B2,2.5

# Target: SpHof1-2
# Test: as above
# In short: as §1
row,Binder,SPOT peptide array binding signal intensity
1,B1,18.2
2,B2,1

# Target: SpHof1-3
# Test: as above
# In short: as §1
row,Binder,SPOT peptide array binding signal intensity
1,B1,≤ 0
2,B2,5.75

# Target: SpHse1
# Test: as above
# In short: as §1
row,Binder,SPOT peptide array binding signal intensity
1,B1,13
2,B2,≤ 0

# Target: SpLsb1
# Test: as above
# In short: as §1
row,Binder,SPOT peptide array binding signal intensity
1,B1,2.5
2,B2,≤ 0

# Target: SpLsb4
# Test: as above
# In short: as §1
row,Binder,SPOT peptide array binding signal intensity
1,B1,285
2,B2,≤ 0

# Target: SpMyo1
# Test: as above
# In short: as §1
row,Binder,SPOT peptide array binding signal intensity
1,B1,446
2,B2,1110

# Target: SpNbp2
# Test: as above
# In short: as §1
row,Binder,SPOT peptide array binding signal intensity
1,B1,5.5
2,B2,≤ 0

# Target: SpPex13
# Test: as above
# In short: as §1
row,Binder,SPOT peptide array binding signal intensity
1,B1,≤ 0
2,B2,≤ 0

# Target: SpRvs167
# Test: as above
# In short: as §1
row,Binder,SPOT peptide array binding signal intensity
1,B1,18.5
2,B2,16.7

# Target: SpSla1-D1-D2
# Test: as above
# In short: as §1
row,Binder,SPOT peptide array binding signal intensity
1,B1,4
2,B2,≤ 0

# Target: SpSla1-D3
# Test: as above
# In short: as §1
row,Binder,SPOT peptide array binding signal intensity
1,B1,17
2,B2,≤ 0

# Target: AgAbp1
# Test: as above
# In short: as §1
row,Binder,SPOT peptide array binding signal intensity
1,B2,≤ 0

# Target: AgBbc1
# Test: as above
# In short: as §1
row,Binder,SPOT peptide array binding signal intensity
1,B2,≤ 0

# Target: AgBem1-D1
# Test: as above
# In short: as §1
row,Binder,SPOT peptide array binding signal intensity
1,B2,≤ 0

# Target: AgBzz1-D1
# Test: as above
# In short: as §1
row,Binder,SPOT peptide array binding signal intensity
1,B2,≤ 0

# Target: AgBzz1-D2
# Test: as above
# In short: as §1
row,Binder,SPOT peptide array binding signal intensity
1,B2,3

# Target: AgCyk3
# Test: as above
# In short: as §1
row,Binder,SPOT peptide array binding signal intensity
1,B2,≤ 0

# Target: AgFus1
# Test: as above
# In short: as §1
row,Binder,SPOT peptide array binding signal intensity
1,B2,≤ 0

# Target: AgHof1
# Test: as above
# In short: as §1
row,Binder,SPOT peptide array binding signal intensity
1,B2,85.8

# Target: AgHse1
# Test: as above
# In short: as §1
row,Binder,SPOT peptide array binding signal intensity
1,B2,≤ 0

# Target: AgLsb1
# Test: as above
# In short: as §1
row,Binder,SPOT peptide array binding signal intensity
1,B2,≤ 0

# Target: AgLsb4
# Test: as above
# In short: as §1
row,Binder,SPOT peptide array binding signal intensity
1,B2,≤ 0

# Target: AgMyo5
# Test: as above
# In short: as §1
row,Binder,SPOT peptide array binding signal intensity
1,B2,1170

# Target: AgNbp2
# Test: as above
# In short: as §1
row,Binder,SPOT peptide array binding signal intensity
1,B2,≤ 0

# Target: AgRvs167
# Test: as above
# In short: as §1
row,Binder,SPOT peptide array binding signal intensity
1,B2,0.833

# Target: AgSho1
# Test: as above
# In short: as §1
row,Binder,SPOT peptide array binding signal intensity
1,B2,≤ 0

# Target: AgSla1-D1-D2
# Test: as above
# In short: as §1
row,Binder,SPOT peptide array binding signal intensity
1,B2,4

# Target: AgSla1-D3
# Test: as above
# In short: as §1
row,Binder,SPOT peptide array binding signal intensity
1,B2,≤ 0

# Target: CaAbp1-D1
# Test: as above
# In short: as §1
row,Binder,SPOT peptide array binding signal intensity
1,B2,≤ 0

# Target: CaAbp1-D2
# Test: as above
# In short: as §1
row,Binder,SPOT peptide array binding signal intensity
1,B2,≤ 0

# Target: CaBbc1
# Test: as above
# In short: as §1
row,Binder,SPOT peptide array binding signal intensity
1,B2,≤ 0

# Target: CaBem1-D1
# Test: as above
# In short: as §1
row,Binder,SPOT peptide array binding signal intensity
1,B2,≤ 0

# Target: CaBzz1-D1
# Test: as above
# In short: as §1
row,Binder,SPOT peptide array binding signal intensity
1,B2,491

# Target: CaBzz1-D2
# Test: as above
# In short: as §1
row,Binder,SPOT peptide array binding signal intensity
1,B2,23

# Target: CaCyk3
# Test: as above
# In short: as §1
row,Binder,SPOT peptide array binding signal intensity
1,B2,≤ 0

# Target: CaFus1
# Test: as above
# In short: as §1
row,Binder,SPOT peptide array binding signal intensity
1,B2,≤ 0

# Target: CaHof1
# Test: as above
# In short: as §1
row,Binder,SPOT peptide array binding signal intensity
1,B2,0.5

# Target: CaHse1
# Test: as above
# In short: as §1
row,Binder,SPOT peptide array binding signal intensity
1,B2,≤ 0

# Target: CaLsb1
# Test: as above
# In short: as §1
row,Binder,SPOT peptide array binding signal intensity
1,B2,≤ 0

# Target: CaLsb4
# Test: as above
# In short: as §1
row,Binder,SPOT peptide array binding signal intensity
1,B2,≤ 0

# Target: CaMyo5
# Test: as above
# In short: as §1
row,Binder,SPOT peptide array binding signal intensity
1,B2,33.8

# — the supplement of paper PMC4466140
